# Measured values taken from PMC4336329 (PLoS ONE, 2015).
# Among all 310,000 compounds or so, about 2,200 (0.71%) showed an effect of 50% or more. The effect is printed as a negative number. What follows is part of a selection rich in strong results, with near analogues and random picks from the rest.
# Biological target: human ether-à-go-go-related gene (hERG) potassium channel (human, UniProt Q12809)
# Test: primary screen, population patch clamp on CHO cells stably expressing hERG; higher = less effect of the substance
# Sequence of human ether-à-go-go-related gene (hERG) potassium channel (Q12809 whole entry, looked up): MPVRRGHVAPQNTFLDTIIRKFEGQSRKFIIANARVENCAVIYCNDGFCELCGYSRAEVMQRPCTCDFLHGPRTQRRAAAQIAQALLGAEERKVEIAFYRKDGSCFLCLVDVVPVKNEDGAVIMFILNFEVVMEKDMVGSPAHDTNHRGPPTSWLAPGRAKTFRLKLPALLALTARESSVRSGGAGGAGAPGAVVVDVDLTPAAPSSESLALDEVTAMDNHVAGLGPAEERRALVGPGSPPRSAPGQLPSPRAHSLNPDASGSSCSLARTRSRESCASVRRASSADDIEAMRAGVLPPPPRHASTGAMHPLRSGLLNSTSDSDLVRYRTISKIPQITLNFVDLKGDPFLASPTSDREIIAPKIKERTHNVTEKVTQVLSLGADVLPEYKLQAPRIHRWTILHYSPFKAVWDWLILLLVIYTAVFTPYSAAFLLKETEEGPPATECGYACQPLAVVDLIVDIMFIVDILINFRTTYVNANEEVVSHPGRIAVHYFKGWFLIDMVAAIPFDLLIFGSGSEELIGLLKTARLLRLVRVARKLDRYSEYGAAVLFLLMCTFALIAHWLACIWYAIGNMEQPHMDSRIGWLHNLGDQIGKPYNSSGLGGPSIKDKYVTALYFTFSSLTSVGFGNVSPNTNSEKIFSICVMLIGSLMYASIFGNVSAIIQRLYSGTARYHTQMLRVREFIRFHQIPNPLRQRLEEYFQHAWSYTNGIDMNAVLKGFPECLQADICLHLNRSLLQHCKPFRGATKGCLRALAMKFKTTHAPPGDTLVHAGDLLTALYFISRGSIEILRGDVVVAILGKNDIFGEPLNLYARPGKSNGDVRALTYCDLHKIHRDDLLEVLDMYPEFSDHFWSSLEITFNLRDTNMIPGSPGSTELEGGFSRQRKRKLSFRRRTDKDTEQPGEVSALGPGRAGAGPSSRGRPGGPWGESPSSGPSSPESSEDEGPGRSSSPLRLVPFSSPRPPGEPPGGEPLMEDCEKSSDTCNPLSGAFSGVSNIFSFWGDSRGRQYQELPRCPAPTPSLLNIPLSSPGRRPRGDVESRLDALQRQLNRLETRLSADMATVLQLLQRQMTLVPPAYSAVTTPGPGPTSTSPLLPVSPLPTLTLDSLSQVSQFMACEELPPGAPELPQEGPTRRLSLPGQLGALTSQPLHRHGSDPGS
row,SMILES,"hERG current change (%, negative = inhibition) at 1uM"
1,O=C(c1ccc(OC2CCN(CCc3ccccc3)CC2)cc1)N1CCCC1,-1.63%
2,O=C(/C=C/c1ccoc1)c1ccccc1O,3.71%
3,O=C1Nc2ccccc2N=C(c2ccccc2)C1N1CCOCC1 (centres unmarked),18.1%
4,Cc1ccc(Cn2cccc(NC(=O)CCC3CCCC3)c2=O)cc1,1.91%
5,N=c1c(C(=O)NCc2ccc(F)cc2)cc2c(=O)n3ccccc3nc2n1CCCN1CCOCC1,-91.8%
6,CCN(CC)CCNC(C(=O)Nc1cccc(C(C)=O)c1)c1ccccc1.O=C(O)C(=O)O (centres unmarked),-51.4%
7,Cl.O=C(Nc1ccc(Br)cn1)c1ccc(Br)s1,13.3%
8,O=C(NC1CC2CCCC(C1)N2Cc1ccccc1)c1ccc([N+](=O)[O-])cc1 (centres unmarked),-82.2%
9,CC(C)N1CCc2c(sc(NC(=O)CCS(=O)(=O)c3ccccc3)c2C(N)=O)C1.Cl,-2.04%
10,COCCCNC(=O)c1cccn2c(=O)c3cc4ccccc4cc3nc12,-8.65%
11,CCCn1c(SCC(=O)N2CCN(c3ccccc3)CC2)nc2ccccc2c1=O,-4.8%
12,O=C(CSc1nnc(-c2ccccc2)n1-c1ccccc1)NCc1ccco1,7.59%
13,CCOC(=O)C1=C(COC(=O)/C=C/c2cccc(Br)c2)NC(=O)NC1C (centres unmarked),-7.77%
14,COc1ccc(CNCC(O)(c2ccccc2)c2ccc(F)cc2)cc1 (centres unmarked),-45.9%
15,O=C(CSc1ccc(Cl)cc1)Nc1nnc(-c2ccco2)o1,-1.41%
16,COc1ccc(C(=O)N2CCN(c3ccccn3)CC2)cc1,6.53%
17,Cc1cccc(S(=O)(=O)Nc2cccc3c2C(=O)c2ccccc2-3)c1,3.03%
18,CC(=O)c1ccc(C(=O)N2CCCC(N3CCN(c4ccc(F)cc4)CC3)C2)s1 (centres unmarked),-51.3%
19,CCCCN(C)CCCNC(=O)c1cc(-c2cccnc2)nc2ccccc12,-20.2%
20,NS(=O)(=O)OCCCc1ccc(C(F)(F)F)cc1,6.75%
21,O=[N+]([O-])c1ccc(CS(=O)(=O)N2CCN(c3ccccc3)CC2)cc1,-3.45%
22,COc1ccc2c(c1)c(C(=O)O)c(C)n2CC(C)C,-2.31%

row,SMILES,"hERG current change (%, negative = inhibition) at 1uM"
1,Cl.O=C(c1ccco1)N1CCN(CCCCOc2ccc(F)cc2)CC1,-74.8%
2,CCN(CC(=O)NCCc1ccc(F)cc1)Cc1nc2ccccc2c(=O)[nH]1,1.66%
3,O=C1CC(NS(=O)(=O)c2cccnc2)CN1c1cccc(F)c1 (centres unmarked),10.3%
4,Clc1ccc(-c2nc(NCCN3CCOCC3)c3ccccc3n2)cc1,-16.9%
5,COc1ccc(C(=O)N2CCN(Cc3ccccc3[N+](=O)[O-])CC2)cc1.O=C(O)C(=O)O,-20.9%
6,CCCc1cc(C(=O)Nc2cc(Br)ccc2O)no1,18.4%
7,Cc1cc(N2CCN(S(=O)(=O)c3ccc(Cl)cc3)CC2)c2ccccc2n1,-80.8%
8,CCCN(CCC)c1nc(-c2ccccn2)nc2ccccc12,-72.4%
9,C(=C\c1ccccc1)/CSc1nnc(-c2ccccc2)n1Cc1ccco1,-45.4%
10,CCn1ncc(NC(=S)NCCc2ccccc2)c1C(N)=O,2.4%
11,NC(=O)c1nsc(C(=O)N(c2ccc(Cl)cc2)C(C(=O)NCC2CCCO2)c2cccs2)c1N (centres unmarked),10.7%
12,O=C(NC1(C(F)(F)F)NC(=O)N(Cc2ccco2)C1=O)c1cccs1 (centres unmarked),19.2%
13,O=C(O)C(O)C(O)C(=O)O.O=C(c1ccc(F)cc1)C1CCN(CCn2c(=O)[nH]c3ccccc3c2=O)CC1,-9.52%
14,O=C(CN1CCCCC1)Nc1ccccc1-c1ccccc1,14.4%
15,Cc1ccc(C)c(S(=O)(=O)NCC(=O)NCc2ccco2)c1,4.55%
16,CCCCCn1c(CCCNC(=O)CC)nc2ccccc21,-52.3%
17,CCN1CCN(C(=O)Cn2ncc3c2-c2ccccc2OC3)CC1,0.123%
18,Nc1c(Sc2ccccc2)c(=O)[nH]c(=O)n1Cc1ccccc1,-13.3%
19,Oc1ccc(-[n+]2c(-c3ccccc3)cc(-c3ccccc3)cc2-c2ccccc2)cc1.[O-][Cl+3]([O-])([O-])[O-],5.58%
20,COC(=O)c1ccc(NC(=O)C2C3CCC(C3)C2C(=O)O)cc1 (centres unmarked),3.27%
21,O=C(CSc1nc2ccccc2c(=O)n1Cc1ccco1)NCCN1C(=O)CSC1=O,-56%
22,Cc1ccc(C(C)C)c(OCC(=O)N2CCN(c3ncccn3)CC2)c1,10%

row,SMILES,"hERG current change (%, negative = inhibition) at 1uM"
1,O=C(COc1coc(CN2CCN(c3ccccc3)CC2)cc1=O)Nc1ccccc1,10.3%
2,COc1ccccc1/C(C)=N/NC(=S)NCc1ccccc1,0.32%
3,O=C(Nc1c(F)c(F)c(F)c(F)c1F)C1CCCCC1,5.93%
4,O=c1c(Cl)c(NCc2ccco2)cnn1C12CC3CC(CC(C3)C1)C2,4.54%
5,COc1ccccc1OCc1ccc(C(=O)NN)cc1,5.11%
6,CN(C(=O)c1cccs1)c1ccc(OCC(=O)N2CCC(C(N)=O)CC2)cc1,25.6%
7,O=C(Nc1cccc(-c2cccc(F)c2)c1)C1CCN(C2CCC2)CC1,-26.1%
8,CCOc1ccccc1OCCOCCN1CC(C)OC(C)C1 (centres unmarked),2.22%
9,COc1ccccc1Nc1nc(N)nc(CN2CCN(Cc3ccccc3)CC2)n1,-76.6%
10,COc1cc(C2C(C#N)=C(N)Oc3n[nH]c(C)c32)cc2c1OCO2 (centres unmarked),-3.12%
11,O=C(NCC1CCCO1)C(c1ccco1)N(Cc1ccc(F)cc1)C(=O)CN1C(=O)c2ccccc2S1(=O)=O (centres unmarked),8.75%
12,Cl.OC(COCc1ccccc1)CN1CCCC1 (centres unmarked),1.21%
13,Cc1cc2c(=O)n(Cc3ccco3)c(SCC(=O)N3CCCc4ccccc43)nc2s1,0.209%
14,CN1CCN(CC(=O)Nc2cccc([N+](=O)[O-])c2)CC1,5.95%
15,CCN1CCN(c2c(Cl)cccc2NC(=O)c2ccc([N+](=O)[O-])o2)CC1,-77%
16,c1ccc2c(NCCCN3CCOCC3)c3ccccc3nc2c1,-54.2%
17,Cc1ccc(OCC(O)CN2CCN(CC(O)COc3ccc(C)cc3Cl)CC2)c(Cl)c1 (centres unmarked),-5.75%
18,O=C(/C=C/c1cccc(F)c1)N1CCN(c2ncccn2)CC1,12.4%
19,COc1ccc(-c2nnnn2C(C)C)cc1,11.1%
20,Cc1ccccc1CC1CCN(CCCNC(=O)Nc2ccccc2)CC1,-34.1%
21,COc1cccc(/C=C2\SC(N)=NC2=O)c1OS(=O)(=O)c1ccccc1,2.6%
22,Cl.Clc1cccc(CN2C3=NCCCN3c3ccccc32)c1,-46.2%

row,SMILES,"hERG current change (%, negative = inhibition) at 1uM"
1,COc1ccc(OCCCN2CCCC(C)C2)cc1 (centres unmarked),-2.33%
2,CCn1c(CC(=O)Nc2ccccc2)nnc1SCC(=O)NC1CCCC1,5.86%
3,CCOC(=O)C1CCCCN1C(=O)CCc1c(C)nc2cc(-c3ccccc3)nn2c1C (centres unmarked),-14%
4,Cc1cccc(OCC(=O)N2CCC3(CC2)CC(=O)c2ccccc2O3)c1,-6.58%
5,COc1ccc(CN2CCCC(CNC(=O)c3ccc(F)cc3)C2)c(C)c1C (centres unmarked),-46.2%
6,COc1ccc(C(=O)NCC(=O)OC2CCCCC2=O)cc1 (centres unmarked),-0.0213%
7,Cc1ccc(CSCc2ccc(C(=O)NCCCN3CCOCC3)o2)cc1,-21.2%
8,CCn1c(SCC(=O)N2CCCC2)nc2ccccc2c1=O,-7.76%
9,Cc1ccc(NS(=O)(=O)c2cccs2)cc1S(=O)(=O)N1CCCCCC1,16.5%
10,CCC1C(=O)C(C)(C)C(=O)OC1c1ccc([N+](=O)[O-])cc1 (centres unmarked),9.82%
11,CCOC(=O)c1sc2ncnc(N3CCN(CC)CC3)c2c1C,-9.54%
12,N#Cc1cccnc1N1CCN(C(=O)c2cccs2)CC1,7.29%
13,N=c1c(C(=O)NCC2CCCO2)cc2c(=O)n3ccccc3nc2n1C1CCCC1 (centres unmarked),-72.2%
14,CN(C)C(=S)NC(=O)C12CC3(C)CC(C)(CC(C)(C3)C1)C2,12.9%
15,O=C(Nc1cc(SCC(O)CO)cc([N+](=O)[O-])c1)c1ccc(-n2cnnn2)cc1 (centres unmarked),17.4%
16,CCCn1c2ccccc2c2cnn(CC(=O)N3CCN(C4CCCCC4)CC3)c(=O)c21,-68.5%
17,CCOc1ccc(S(=O)(=O)NCC(c2ccc3c(c2)OCO3)N2CCN(C)CC2)cc1 (centres unmarked),-3.34%
18,CCOC(=O)N1CCN(C(=O)C2CCN(C(=O)c3ccc([N+](=O)[O-])cc3)CC2)CC1,-26.9%
19,O=C(c1ccco1)N1CCN(c2ccc(Cl)cc2)CC1,-5.03%
20,CC(=O)c1cc(C(=O)N2CCCC(CCC(=O)N(C)CCc3ccccn3)C2)cs1 (centres unmarked),9.12%
